Assay [1] is described as follows: qHTS assay to identify small molecule antagonists of the retinoid acid receptor (RAR) signaling pathway - cell viability counter screen (AID 1159551). Also: nearly all actives have a fitted effect of over 35% in size. Also: potency is read from the fitted curve at half-maximal effect. In a few lines:
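Viability of C3RL4 cells is quantified from ATP by luminescence after 6 h treatment at 37 C with compounds and 1 uM retinol.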
A general note: qHTS replaces the single test concentration by a dilution series.

Assay [2] is described as follows: qHTS assay to identify small molecule antagonists of the estrogen related receptor (ERR) signaling pathway from Tox21 library - cell viability counter screen (AID 1224834). Also: nearly all actives have a fitted effect of over 30% in size. Also: potency is read from the fitted curve at half-maximal effect. Put shortly:
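In this quantitative HTS format, ERR cells receive compounds in DMSO and are incubated for 17.5 h at 37 C. Live-cell protease activity is then detected with CellTiter-Fluor.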

Assay [3] addresses Luciferin 4-monooxygenase (Photinus pyralis) (UniProt P08659). The assay is described as follows: qHTS assay to identify small molecule inhibitors of firefly luciferase (AID 1224835). Also: nearly all actives have a fitted effect of over 25% in size. Also: potency is read from the fitted curve at half-maximal effect. As to activity change, negative = inhibition: series mostly up to about 120 µM. In a few lines:
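Biochemical qHTS: compounds run as interplate titrations against purified firefly enzyme, with D-luciferin and ATP each at its KM concentration. Light output recorded by CCD imaging.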

The nature of assay [4]: qHTS assay to identify small molecule agonists of the constitutive androstane receptor (CAR) signaling pathway - cell viability counter screen (AID 1224836). Also: nearly all actives have a fitted effect of over 45% in size. Also: potency is read from the fitted curve at half-maximal effect. As to viability change, negative = cytotoxic: series mostly up to about 92 µM. Put shortly: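 HepG2-CYP2B6-hCAR, 2500 cells/well, 4 h pre-incubation; cpd 15 conc + PK11195 0.75 uM final; 23 h, 37 C/5% CO2; CellTiter-Fluor, fluorescence.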
Assay [5] in a line: qHTS assay to identify small molecule antagonists of the constitutive androstane receptor (CAR) signaling pathway - cell viability counter screen (AID 1224837). Also: nearly all actives have a fitted effect of over 45% in size. Also: potency is read from the fitted curve at half-maximal effect. As to activity change, negative = cytotoxicity: series mostly up to about 92 µM. Put shortly: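 In quantitative HTS format, compounds at 15 concentrations were applied to HepG2 cells double-transfected with hCAR and CYP2B6-2.2kb under 50 nM CITCO stimulation; live-cell protease activity was read after 23 hr via CellTiter-Fluor.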

For assay [6], the target named is Nuclear receptor subfamily 1 group I member 3 (Homo sapiens) (UniProt Q14994). As to the kind of experiment: qHTS assay to identify small molecule antagonists of the constitutive androstane receptor (CAR) signaling pathway (AID 1224838). Also: nearly all actives have a fitted effect of over 40% in size. Also: potency is read from the fitted curve at half-maximal effect. In a few lines: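 CITCO-stimulated (50 nM final) HepG2 cells stably transfected with hCAR and CYP2B6-2.2kb luciferase were exposed to compounds at 15 concentrations for 24 h at 37 C/5% CO2. A luciferase reagent was added and luminescence recorded after 30 min.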
Chain of Nuclear receptor subfamily 1 group I member 3 (Homo sapiens) (Q14994 whole entry, looked up): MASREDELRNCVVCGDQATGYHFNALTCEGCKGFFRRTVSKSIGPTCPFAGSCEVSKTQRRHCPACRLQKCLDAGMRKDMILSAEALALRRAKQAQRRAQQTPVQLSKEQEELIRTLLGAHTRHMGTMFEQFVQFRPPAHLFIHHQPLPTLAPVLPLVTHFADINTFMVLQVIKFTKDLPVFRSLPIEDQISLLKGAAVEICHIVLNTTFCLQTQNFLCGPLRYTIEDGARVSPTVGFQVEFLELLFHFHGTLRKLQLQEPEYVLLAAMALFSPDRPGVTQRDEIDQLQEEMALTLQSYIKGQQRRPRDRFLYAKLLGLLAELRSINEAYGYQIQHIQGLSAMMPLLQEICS

Assay [7] can be described thus: qHTS assay to identify small molecule antagonists of the estrogen related receptor signaling pathway with the pleiotropic PPARgamma coactivator (PGC) from Tox21 10K library - cell viability counter screen (AID 1224840; active = well fitted cell-killing curve with a large enough effect in the repeat runs, not every such curve was filed as active; also: nearly all actives have a fitted effect of over 40% in size; also: potency is read from the fitted curve at half-maximal effect). In a few lines:
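Viability counter screen, PGC/ERR cells: 17.5 h compound exposure at 37 C, CellTiter-Fluor fluorescence endpoint.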

A short description of assay [8]: qHTS assay to identify small molecule antagonists of the estrogen related receptor signaling pathway with the pleiotropic PPARgamma coactivator (PGC) from Tox21 10K library (AID 1224841; call rule not given here; also: actives are mostly falling curves and most rising ones were filed inactive; nearly all actives have a fitted effect of over 50% in size; also: potency is read from the fitted curve at half-maximal effect; as to activity, negative = inhibition: series mostly up to about 92 µM). In a few lines:
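In the PGC/ERR line, DMSO solutions of test chemicals are pin-delivered to 2,000 cells/well six hours after dispensing. Following eighteen hours' incubation, One-Glo reagent is added and luminescence recorded.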

The nature of assay [9]: qHTS assay to identify small molecule agonists of the estrogen related receptor signaling pathway with the pleiotropic PPARgamma coactivator (PGC) from Tox21 10K library (AID 1224842). Also: nearly all actives have a fitted effect of over 15% in size. Put shortly:
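PGC/ERR reporter cell line, 2,000 cells per well, incubated 6 h at 37 C before 23 nL compound in DMSO was added. After 18 h at 37 C, One-Glo luminescence read following 30 min at room temperature.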

Assay [10] has as its target Nuclear receptor subfamily 1 group I member 3 (Homo sapiens) (UniProt Q14994). As to the kind of experiment: qHTS assay to identify small molecule agonists of the constitutive androstane receptor (CAR) signaling pathway (AID 1224839). Also: nearly all actives have a fitted effect of over 15% in size. Also: potency is read from the fitted curve at half-maximal effect.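 As to activation: HepG2 cells stably carrying human CAR and a CYP2B6 luciferase reporter; series mostly up to about 92 µM.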 Put shortly:
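HepG2-CYP2B6-hCAR cells, 2500/well, 4 h pre-incubation; compounds 15 conc.; PK11195 0.75 uM final; 24 h, 37 C/5% CO2; ONE-Glo luciferase read.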

For assay [11], the target named is Thyrotropin receptor (Homo sapiens) (UniProt P16473). The assay is described as follows: qHTS assay to identify small molecule agonists of the thyroid stimulating hormone receptor (TSHR) signaling pathway (AID 1224843; calls by dose curve; also: nearly all actives have a fitted effect of over 45% in size; also: potency is read from the fitted curve at half-maximal effect). Put shortly: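 Agonist-mode screen: TSHR HEK293 cells received test chemicals for half an hour at room temperature, then HTRF cAMP detection reagents for one hour prior to fluorescence measurement. Each chemical ran as a 15-concentration series, triplicated.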
Chain of Thyrotropin receptor (Homo sapiens) (P16473 whole entry, looked up): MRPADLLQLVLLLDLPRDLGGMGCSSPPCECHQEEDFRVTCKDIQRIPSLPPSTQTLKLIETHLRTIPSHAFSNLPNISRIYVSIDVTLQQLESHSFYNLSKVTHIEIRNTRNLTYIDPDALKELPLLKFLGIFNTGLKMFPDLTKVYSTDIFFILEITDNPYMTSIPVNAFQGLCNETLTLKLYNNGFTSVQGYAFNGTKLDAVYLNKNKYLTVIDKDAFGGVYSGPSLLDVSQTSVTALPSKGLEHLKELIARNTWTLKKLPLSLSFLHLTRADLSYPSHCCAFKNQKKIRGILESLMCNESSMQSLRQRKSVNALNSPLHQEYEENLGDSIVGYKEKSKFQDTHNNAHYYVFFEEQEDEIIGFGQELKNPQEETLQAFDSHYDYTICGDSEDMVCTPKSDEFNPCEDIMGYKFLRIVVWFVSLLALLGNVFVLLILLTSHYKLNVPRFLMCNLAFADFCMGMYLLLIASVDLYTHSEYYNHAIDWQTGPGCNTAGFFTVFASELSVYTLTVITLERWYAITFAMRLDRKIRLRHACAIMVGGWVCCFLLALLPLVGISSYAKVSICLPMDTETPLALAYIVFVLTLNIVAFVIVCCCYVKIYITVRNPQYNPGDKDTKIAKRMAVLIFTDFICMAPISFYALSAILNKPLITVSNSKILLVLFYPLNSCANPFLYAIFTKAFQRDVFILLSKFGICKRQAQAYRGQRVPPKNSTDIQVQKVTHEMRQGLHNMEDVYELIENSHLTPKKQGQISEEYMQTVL

The nature of assay [12]: qHTS assay to identify small molecule agonists of the retinoic acid receptor (RAR) signaling pathway (AID 1159553). Also: potency is read from the fitted curve at half-maximal effect. Put shortly: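 Compounds dissolved in DMSO were pinned onto C3RL4 cells seeded the previous day, and plates were held 6 hr at 37 C. RARE-driven luciferase output was then read by luminescence.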
Assay [13] is described as follows: qHTS assay to identify small molecule antagonists of the retinoic acid receptor (RAR) signaling pathway (AID 1159552; also: nearly all actives have a fitted effect of over 50% in size). In a few lines:
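Cells of the C3RL4 line were seeded, incubated overnight, then dosed with compounds in DMSO followed immediately by retinol (1 uM final). Six hours later luciferase detection reagent went in; signal was measured after 30 min at RT.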

Records with an inconclusive call do not appear. Values without a mark were called inactive. Calls of active or inactive are those of the source. Unless noted, calls follow the shape of the dose curve; as a rule, active = well fitted curve in the direction sought with a large enough effect in the repeat runs; inconclusive = weak or mixed curves; inactive = no such curve, though single readings can be large; an effect the other way counts as inactive or inconclusive.
% is scaled to controls: 0 for no effect and ±100 for the full control effect.

Chain of Luciferin 4-monooxygenase (Photinus pyralis) (P08659 whole entry, looked up): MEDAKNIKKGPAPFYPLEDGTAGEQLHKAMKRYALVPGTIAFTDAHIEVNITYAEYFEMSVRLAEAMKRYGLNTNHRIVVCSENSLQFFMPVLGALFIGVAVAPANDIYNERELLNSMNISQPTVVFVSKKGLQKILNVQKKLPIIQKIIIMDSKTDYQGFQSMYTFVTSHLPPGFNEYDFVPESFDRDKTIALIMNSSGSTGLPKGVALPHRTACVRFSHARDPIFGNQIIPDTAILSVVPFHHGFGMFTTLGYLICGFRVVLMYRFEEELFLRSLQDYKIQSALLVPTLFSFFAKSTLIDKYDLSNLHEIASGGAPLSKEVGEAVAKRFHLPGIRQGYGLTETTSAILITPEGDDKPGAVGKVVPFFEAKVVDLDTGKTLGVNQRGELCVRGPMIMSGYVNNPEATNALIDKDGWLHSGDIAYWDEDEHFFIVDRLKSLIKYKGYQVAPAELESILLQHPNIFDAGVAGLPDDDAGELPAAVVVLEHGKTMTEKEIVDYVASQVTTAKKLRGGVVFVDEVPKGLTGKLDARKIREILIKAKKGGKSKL

In the case of `CCN(CC)c1ccc2c(-c3ccccc3C(=O)O)c3ccc(=[N+](CC)CC)cc-3oc2c1`, the Potency in assay [1] is 19.3 µM (active); in assay [2] it was 7.7 µM (active); in [3], 11.2 µM (active); in assay [4] it was 7.7 µM (active); in assay [5], 7.7 µM (active); in assay [7], 17.2 µM (active). Moreover, the Potency in assay [8] is 43.3 µM (active). The Potency entry in assay [6] and in assay [9] was “inactive” in each case.
As to `CCN(CC)c1ccc(C(=C2C=CC(=[N+](CC)CC)C=C2)c2cc(S(=O)(=O)O)ccc2S(=O)(=O)[O-])cc1`, the Potency in assay [1] is 15 µM (active); in assay [2], 29.8 µM (active); in [3], 12.3 µM (active); in assay [6], 11.9 µM (active); in assay [8], 11.9 µM (active). Also, the Potency entry in assay [9] is “inactive”.
`COC(=O)C1=C(C)NC(COC(N)=O)=C(C(=O)OC(C)C)C1c1cccc(Cl)c1Cl` (stereo not drawn): the Potency result in assay [1], in [3], in [4], in assay [5], in assay [6] and in assay [10] was “inactive” in each case. The Potency entry in assay [9] and in assay [11] was “inactive” each time.
With `COc1ccc(C(=O)Nc2nc3ccccc3c(NCc3ccccc3)c2C#N)cc1`, the Potency result in [1], in assay [3], in [4], in assay [5], in assay [6] and in [7] was “inactive” throughout. Besides, the Potency entry in assay [9] and in assay [11] was “inactive” in each case. The Potency in assay [10] is 21.7 µM (active).
Turning to `CCCCCCCC#N`, the Potency entry in [1], in [2], in assay [3], in assay [4], in assay [5] and in assay [7] was “inactive” throughout. The Potency entry in assay [8], in assay [9] and in assay [11] was “inactive” each time.
Take `Clc1ccc2c(c1)CCc1cccnc1C2=C1CCNCC1`: the Potency result in assay [1], in assay [2], in assay [3] and in [5] was “inactive” each time.
Turning to `CCN(CC)CCOC(=O)C(c1ccccc1)C1CCCCC1` (stereo not drawn), the Potency result in assay [12], in assay [3], in assay [4], in [5] and in [6] was “inactive” each time. Moreover, in assay [2], the Potency is 29.8 µM (active).
In the case of `COc1cc(Cl)ccc1Oc1ccc(Cl)cc1Cl`, the Potency result in assay [2], in assay [4], in assay [5], in assay [6], in assay [7] and in assay [8] was “inactive” throughout. Besides, the Potency entry in assay [11] is “inactive”. Also, in [10], the Potency is 29.8 µM (active).
Regarding `CCc1cc(C2=C(C(=O)O)N(c3ccccc3C(F)(F)F)S(=O)(=O)c3ccccc32)cc2c1OCO2`, the Potency entry in assay [1], in assay [3], in assay [10] and in assay [9] was “inactive” throughout. Also, the Potency in assay [2] is 7.61 µM (active); in assay [8], 30.3 µM (active).
Turning to `CCCCC(=O)OCC(=O)[C@H]1[C@H](C)C[C@H]2[C@@H]3C[C@H](F)C4=CC(=O)C=C[C@]4(C)[C@@]3(F)[C@@H](O)C[C@@]21C`, the Potency result in assay [1], in [2], in assay [3], in [4], in assay [5] and in [6] was “inactive” in each case. The Potency entry in [10], in [7] and in assay [11] was “inactive” each time.
On to `C/C=C/C(=O)CC`, for which the activity, negative = inhibition in assay [13] was 130% [at 19 µM]; in [6], -5.29% [at 19 µM]. For the same molecule, the results for the viability change, negative = cytotoxic in assay [2], in assay [4] and in assay [7] were 3.2% [at 19 µM], 4.38% [at 19 µM] and 7.3% [at 19 µM], respectively. For the same molecule, the activity change, negative = inhibition in assay [3] is 3.1% [at 23.6 µM]. Also, in assay [5], the activity change, negative = cytotoxicity is 0.0894% [at 19 µM]. Moreover, in [10], the Potency entry is “inactive”. Also, in assay [11], the activation was -10.5% [at 19 µM].
Consider `CO[C@@H]1[C@H](OC(=O)/C=C/C=C/C=C/C=C/C(=O)O)CC[C@]2(CO2)[C@H]1[C@@]1(C)O[C@@H]1CC=C(C)C`, for which the Potency entry in assay [1], in [2], in assay [3], in [4], in [5] and in assay [10] was “inactive” each time. Further, the Potency result in [7], in assay [8], in [9] and in assay [11] was “inactive” in each case.
For `CCCCNc1ccc(C(=O)OCCOCCOCCOCCOCCOCCOCCOCCOCCOC)cc1`, the Potency entry in [1], in [2], in assay [3], in [4], in assay [5] and in [6] was “inactive” throughout. In addition, the Potency entry in assay [10], in assay [7], in assay [8] and in assay [9] was “inactive” each time.
As for `Cc1oc(-c2ccccc2)nc1CCOc1cccc2c1ccn2CCC(=O)O`, the Potency entry in assay [13], in [12], in [4], in assay [6], in [7] and in [11] was “inactive” each time. Also, the Potency in [2] was 30.6 µM (active).
For the molecule `O=C(Nc1ccccc1)c1ccccc1O`, the values for the Potency in [12] and in assay [3] were 8.63 µM (active) and 15.9 µM (active), respectively. Moreover, the Potency entry in assay [4], in assay [5], in [6] and in assay [9] was “inactive” each time.
Regarding `CC(C)Nc1ccc(NC(C)C)c2c1C(=O)c1ccccc1C2=O`, the Potency entry in assay [12], in [4], in assay [5], in assay [6] and in assay [10] was “inactive” each time. For the same molecule, the figures for the Potency in [2] and in assay [3] were 20.1 µM (active) and 33 µM (active), respectively.
For the molecule `OCCN1CCN(CCCN2c3ccccc3C=Cc3ccccc32)CC1`, the Potency result in assay [12], in [3], in assay [6], in assay [10], in assay [7] and in assay [11] was “inactive” throughout.
Consider `CN1CCC(N(Cc2cccs2)c2ccccc2)CC1`, for which the Potency result in assay [1], in assay [3], in assay [4], in assay [5], in [6] and in assay [7] was “inactive” each time. In [9], the Potency entry is “inactive”.
As to `CCOC(=O)NCCOc1ccc(Oc2ccccc2)cc1`, the Potency result in [1], in [4], in assay [5], in assay [6], in assay [7] and in [9] was “inactive” each time. In addition, the Potency in assay [3] was 31.7 µM (active).
For the molecule `C[C@H]1C[C@H]2[C@@H]3CCC4=CC(=O)C=C[C@]4(C)[C@@]3(Cl)[C@@H](O)C[C@]2(C)[C@@]1(O)C(=O)CO`, the Potency entry in assay [1], in assay [2], in [3], in assay [4], in [5] and in assay [6] was “inactive” in each case. Also, the Potency result in assay [10], in assay [7], in assay [9] and in assay [11] was “inactive” in each case.
As to `CN(C)CCOC(c1ccccc1)c1ccc(Br)cc1` (stereo not drawn), the Potency entry in assay [2], in assay [3], in assay [4], in [5], in assay [6] and in assay [10] was “inactive” each time. Besides, the Potency entry in assay [9] and in assay [11] was “inactive” throughout.
For `C[N+]1(CC2COC(c3ccccc3)(C3CCCCC3)O2)CCCCC1` (stereo not drawn), the Potency result in [1], in [2], in assay [3], in assay [4], in assay [5] and in assay [10] was “inactive” each time. The Potency entry in assay [7], in [9] and in assay [11] was “inactive” each time.
Turning to `CCCCCCCCCc1ccc(OCCOCCO)cc1`, the Potency in assay [2] was 10.2 µM (active); in [4], 6.44 µM (active); in assay [5], 5.74 µM (active); in assay [7], 10.2 µM (active). The Potency entry in assay [3] and in [6] was “inactive” each time.
For `S=C([S-])NCCNC(=S)[S-].[Mn+2]`, the Potency entry in [1], in [2], in assay [7] and in assay [11] was “inactive” each time. In addition, the Potency in assay [3] is 12.6 µM (active).
As to `CC1=CC[C@H](C(C)C)C=C1`, the Potency entry in assay [1], in assay [2], in [3], in assay [4], in assay [5] and in assay [6] was “inactive” throughout. Moreover, the Potency entry in [10] and in assay [7] was “inactive” in each case.
Consider `O[C@@H](COc1cccc2ncccc12)CN1CCN(C2c3ccccc3[C@@H]3[C@H](c4ccccc42)C3(F)F)CC1` (stereo partly drawn), for which the Potency in assay [2] is 9.44 µM (active); in assay [11], 11.9 µM (active). For the same molecule, the Potency result in assay [3] and in assay [10] was “inactive” each time.

The values are drawn from PubChem BioAssay (Tox21).
